Assay results from PubChem BioAssay AID488896 (Broad Institute, 2010).
About 3,100 (0.97%) of roughly 320,000 compounds were called active. The sample as a whole holds a higher share of actives than the screen did. A number with no mark means an inactive call.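 Rule for the calls: active = mean replicate inhibition of at least 70% and a set share of replicates each scoring 70 or more; inconclusive = meets just one of the two criteria; inactive = fails both criteria.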

target: Scavenger receptor class B member 1 (Mus musculus) (UniProt Q61009); assay: mouse SR-BI DiI-HDL uptake blockers – ldlA[mSR-BI] cells, fluorescence, single point, primary screen (AID 488896); settings: ldlA[mSR-BI] CHO cells, 3 h, at 12.5 µM, active compounds read high;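 note: 0% = median of neutral control wells and 100% = median of positive control wells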
Sequence (Q61009 whole entry, looked up): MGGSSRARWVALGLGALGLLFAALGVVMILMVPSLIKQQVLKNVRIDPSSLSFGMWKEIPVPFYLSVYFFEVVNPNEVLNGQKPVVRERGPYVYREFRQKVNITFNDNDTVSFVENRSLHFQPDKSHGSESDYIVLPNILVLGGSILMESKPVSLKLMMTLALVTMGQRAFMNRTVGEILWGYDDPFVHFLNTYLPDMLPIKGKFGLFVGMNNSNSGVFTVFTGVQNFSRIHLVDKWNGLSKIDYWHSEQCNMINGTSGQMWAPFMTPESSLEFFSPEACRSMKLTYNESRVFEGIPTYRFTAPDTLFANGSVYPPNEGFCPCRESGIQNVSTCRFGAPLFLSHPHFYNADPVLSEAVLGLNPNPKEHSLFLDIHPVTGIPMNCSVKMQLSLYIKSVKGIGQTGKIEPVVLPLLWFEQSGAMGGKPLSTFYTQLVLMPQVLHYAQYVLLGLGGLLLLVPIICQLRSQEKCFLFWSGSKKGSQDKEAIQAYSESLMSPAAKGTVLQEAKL

SMILES	inhibition
CC1=CC(=Cc2sc3ccccc3[n+]2C)C=C(C)O1	-1%
O=C(c1ccccc1)C(O)(CN1CCCCC1)c1ccccc1 (stereo not given)	-5.67%
CC(=O)OC1C2(CC3N4C(=O)C5(CO)SSC4(CC31O)C(=O)N5C)OC(C)C(C)(C)C2=O (stereo not given)	106% (active)
CN(C)CC1Oc2ccccc2OC1(O)c1ccccc1 (stereo not given)	1.39%
CC12CCC(O)CC1CCC1C2CCC2(C)C(C(=O)CC(O)C(F)(F)F)CCC12 (stereo not given)	13.2%
COC1C(O)C(C)OC(OC2CCC3(C=O)C(CCC4C3CCC3(C)C(C5=CC(=O)OC5)CCC43O)C2)C1O (stereo not given)	0.038%
CCOP(=O)(OCC)C(NC(=O)c1ccc(OC)cc1)C(Cl)(Cl)Cl (stereo not given)	6.36%
CC(=O)c1ccc(OC(NC(=O)Cc2ccccc2)C(Cl)(Cl)Cl)cc1 (stereo not given)	92.8% (active)
CC(=O)Cc1ccc(OC(C)C)cc1	-1.27%
CCC(C)(O)C(=O)OC1C(=O)OC2CC3C(C)=CC(=O)C(O)C3(C)C3C4(O)OCC23C1C(C)C4O (stereo not given)	-10.3%
